Source: PubChem
Shown are actives, neighbours in structure and some others; about 1.5% of the full set was active somewhere.
CRFBP-R2 agonist: agonists of human CRF-binding protein/CRF-R2 receptor complex | HEK293 CRF-R2/CRF-BP, calcium dye fluorescence (FLIPR); percent of saturating CRF peptide response | activation, % at 13.2 µM | 0.46% of 350,000 active;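 active = activation of at least 50%, plus an integration ratio under a set limit after plate pattern correction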;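 note: plate controls were neutral control wells without compound for no effect and CRF at EC100 for full effect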
NTR1 ag: agonists of human neurotensin receptor NTR1; P30989; NTR1-U2OS beta-arrestin-GFP spot imaging, agonist mode; activation, % at 20 µM; 0.17% of 330,000 active; AID 493036;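 active = activation at or above 40% of the spot to cytoplasm intensity ratio, with at least 20 cells analyzed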;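 note: 0% = DMSO without peptide and 100% = 100 nM NTR1 peptide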
Target sequence (P30989 whole entry, looked up): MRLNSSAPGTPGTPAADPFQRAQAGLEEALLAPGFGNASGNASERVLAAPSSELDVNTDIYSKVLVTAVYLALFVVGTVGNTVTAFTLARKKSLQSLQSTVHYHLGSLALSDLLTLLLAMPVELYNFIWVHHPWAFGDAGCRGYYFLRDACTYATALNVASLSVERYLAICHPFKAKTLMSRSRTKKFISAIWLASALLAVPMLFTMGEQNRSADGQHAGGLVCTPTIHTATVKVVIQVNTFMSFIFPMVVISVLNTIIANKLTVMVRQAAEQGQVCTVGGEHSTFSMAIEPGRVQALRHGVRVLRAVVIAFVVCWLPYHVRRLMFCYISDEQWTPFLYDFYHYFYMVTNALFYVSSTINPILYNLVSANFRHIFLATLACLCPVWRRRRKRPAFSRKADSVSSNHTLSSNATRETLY
V-ATPase pHluor: yeast V-ATPase proton transport regulation by pHLuorin | S. cerevisiae, pHLuorin cytosolic pH fluorescence | response, % at 10 µM | 0.37% of 350,000 active | AID 504577; in the data active = response mostly above about 7.3%, no sharp cut-off; inactive = mostly below about 5.4%; note: actives read high
CRFBP-R2 block: CRF-BP/CRF-R2 complex antagonism; HEK293 CRF-R2/CRF-BP, CRF-induced calcium fluorescence; inhibition, % at 11.8 µM; 0.59% of 350,000 active;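 active = inhibition of the ligand-induced calcium signal above about 50% at the single tested concentration, limit read from the data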
Active calls of the source: *; . = not tested or not shown.

SMILES	CRFBP-R2 agonist	NTR1 ag	V-ATPase pHluor	CRFBP-R2 block
CN1/C(=C\C=O)C(C)(C)c2ccccc21	0	0	-4	-7
CC1=Nc2ccccc2/C1=C/c1c(N)n2c(S(=O)(=O)CC(C)C)nsc2nc1=O	-2	.	-3	61*
CC1=C(C(=O)NCc2ccccn2)C2(CCC(C)CC2)OC1=O (stereo unspecified)	1	-1	-8	66*
COc1cc2c(cc1CNC[C@H]1O[C@@H](n3cnc4c(N)ncnc43)[C@H](O)[C@@H]1O)OCO2	1	1	-4	13
COC(=O)c1cc(OC)c(OC)cc1NC(=O)c1c(-c2ccccc2)noc1C	-1	3	6	68*
O=C(Nc1nnc(-c2ccccc2Cl)o1)c1nc2ccccc2s1	140*	19	-1	-55
CCOc1cc(-c2cn(S(=O)(=O)c3cccc4nsnc34)nc2N)cc(OCC)c1OCC	-2	4	7	70*
O=C(O)C1C2C=CC(O2)C1C(=O)Nc1ccc(S(=O)(=O)Nc2ccccc2)cc1 (stereo unspecified)	0	1	1	54*
O=C(O)c1ccc(C(S(=O)(=O)c2ccccc2)S(=O)(=O)c2ccccc2)cc1	-1	.	1	-14
O=C(COC(=O)c1ccccc1)NC1CCCC1	-1	2	263*	12
CCCN1CCc2c(sc(NC(=O)c3ccc(S(=O)(=O)N4CCN(C(=O)OCC)CC4)cc3)c2C(N)=O)C1	108*	0	-2	-72
CC1=CC(C)(C)N(C(=O)c2ccccc2)c2ccc(C)cc21	67*	4	1	-49
CN(c1ccccc1)c1ccc(/C=C/[N+](=O)[O-])cc1	75*	.	-3	-162
CCOCCc1nnc(NC(=O)C2CC(=O)N(CCc3ccc(F)cc3)C2)s1 (stereo unspecified)	1	1	-1	3
Cc1ccccc1-n1nc2c(c1NC(=O)CC(C)C)CS(=O)C2 (stereo unspecified)	-3	1	0	4
Nc1ccc(/C=C/C(=O)c2ccco2)cc1	81*	0	1	-72
N#C/C(=N\Nc1ccccc1Cl)C(=O)c1ccccc1	38	1	-2	85*
Cn1cccc1/C=N/n1c(-c2ccco2)n[nH]c1=S	2	-1	6	-7
Cc1c(OCC(=O)NCCCN2CCOCC2)ccc2c3c(c(=O)oc12)CCCC3	1	-1	6	-8
CN(C(=O)CN1C(=O)/C(=C/c2ccccc2Cl)SC1=S)C1CCS(=O)(=O)C1 (stereo unspecified)	6	3	0	53*
COc1cc(/C=C/C(=O)OCC(=O)NC2CCCCCCC2)ccc1O	-9	0	-3	28
CCCN1CCc2c(sc(NC(=O)c3ccc(S(=O)(=O)N(C)c4ccccc4)cc3)c2C(N)=O)C1	99*	13	2	-63
CCN(CC)c1ccc2cc(-c3nnc(-c4ccccc4)o3)c(=O)oc2c1	192*	-2	1	-155
Cn1c(CCNC(=O)c2ccco2)nc2cc(NC(=O)c3ccco3)ccc21	0	-2	0	108*
N/C(=N\OC(=O)COc1ccc(Br)cc1Cl)c1ccccn1	0	1	22*	8
SMILES	CRFBP-R2 agonist	NTR1 ag	V-ATPase pHluor	CRFBP-R2 block
Nc1ccc2c(c1)C(=NO)c1cc([N+](=O)[O-])ccc1-2	3	.	0	-19
O[C@H]1CN(CC2CCCCC2)[C@@H](c2ccc(Cl)cc2)C[C@@H]1n1cc(C2CC2)nn1	1	.	-2	2
CC1=C(C(=O)N(C(C)C)C(C)C)CC(CC(=O)NC2CCCCC2)C(=O)N1Cc1ccccc1 (stereo unspecified)	-3	.	0	59*
COc1cccc(C(=O)Nc2cc(=O)n(C)c(=O)n2C)c1	-1	-1	2	8
Cc1ccc2c(c1)N(C(=O)CCC(=O)N1CCN(c3ccccn3)CC1)CCO2	55*	0	1	-31
NC(=O)c1cccc(S(=O)(=O)N2CC(c3ccccc3)CC2=O)c1 (stereo unspecified)	-1	-1	-3	3
CCc1ccc(NC(=O)CSc2nc(CSc3ccc(C)cc3)cc(=O)[nH]2)cc1	-1	0	3	10
COc1ccc2c(C)cc(SCc3c(C)noc3C)nc2c1	-1	2	1	56*
Cc1ccc(S(=O)(=O)N(CC(=O)N=Nc2c(O)[nH]c3ccccc23)c2ccc(C)c(C)c2)cc1	1	.	1	67*
CN(C)Cc1c(O)ccc2cc(-c3nc4ccccc4n3C)c(=O)oc12	20	1	-76	1
COc1ccc(CN2CCC(=O)N([C@H](CO)c3ccccc3)CC2)cc1	1	-1	1	-1
Cc1ccc(C(=O)Nc2nnc(-c3ccco3)o2)cc1C	1	-1	-1	51*
CSCC[C@H](NC(=O)c1cccc(S(=O)(=O)N2CCN(C)CC2)c1)c1nc2ccccc2[nH]1	71*	2	-1	-27
O=C(C1=NN(c2ccccc2)C2C(=O)N(c3ccccc3)C(=O)C12)c1ccccc1 (stereo unspecified)	68*	0	-7	-79
Cc1cccc(OCCSc2nc3ccccc3n2CCC(=O)O)c1	1	1	1	0
O=C(O)c1cnc(-c2ccccc2)nc1Sc1ccc(Cl)cc1Cl	-3	5	2	97*
COC(=O)[C@@H](c1ccccc1)N(C)S(=O)(=O)c1cccc(S(=O)(=O)N(C)[C@@H](C(=O)OC)c2ccccc2)c1	6	-1	3	-7
COc1ccc(CNC(=O)CN(C)S(=O)(=O)c2ccc3c(c2)n(C)c(=O)c(=O)n3C)cc1	-1	0	1	69*
O=C(O)C1CCCCC1C(=O)Nc1cccc(Cl)c1Cl (stereo unspecified)	-1	-2	6	6
Cc1ccccc1Cn1nc(C)c(NC(=O)c2cc(-c3ccco3)on2)c1C	-1	0	1	10
CC1(C)CC(=O)C2=C(C1)OC(N)=C(C#N)C2c1cc2c(cc1[N+](=O)[O-])OCO2 (stereo unspecified)	96*	.	1	-40
CC1CCC(NC(=O)CN2C(=O)NC(C)(C)C2=O)CC1 (stereo unspecified)	0	-2	2	5
CCN1CCc2nc3sc(C(=O)N4CCc5ccccc5C4)c(N)c3cc2C1	0	4	-1	-3
CCCNC(=O)Cn1c(=O)/c(=C/c2ccc(-c3ccc([N+](=O)[O-])cc3)o2)s/c1=C\C(=O)C(C)(C)C	165*	.	0	-93
Cc1ccc(S(=O)(=O)N=Nc2c(O)[nH]c3ccccc23)cc1	-1	-1	2	14
Cc1ccc(NC(=O)CN2C(=O)S/C(=C/c3ccc(O)c([N+](=O)[O-])c3)C2=O)cc1C	-4	-1	4	37
Cc1ccc(S(=O)(=O)Nc2ccc3ccccc3c2[N+](=O)[O-])cc1	-9	.	0	90*
O=[N+]([O-])c1ccc2c(c1)Cc1cc(F)ccc1-2	1	.	-3	4
COC(=O)Nc1c(-c2ccccc2)nc2ccc(Cl)cn12	3	0	-1	-8
